CYP2C9 activ: human CYP2C9 activators, primary screen, biochemical, luminescence; activation factor at 5 µM; Cytochrome P450 2C9 (Homo sapiens), P11712; AID 1024, 2008; recombinant CYP2C9, luciferin-H conversion; hits give high values; factor 1 = untreated enzyme, 0 = blocked; 96,000 compounds, 1.4% hits;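 active means activation factor of 2 or more for CYP2C9 at a 5 µM dose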;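 further: 0 = sulfaphenazole-blocked wells and 1 = vehicle-only wells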
Target sequence (P11712 whole entry, looked up): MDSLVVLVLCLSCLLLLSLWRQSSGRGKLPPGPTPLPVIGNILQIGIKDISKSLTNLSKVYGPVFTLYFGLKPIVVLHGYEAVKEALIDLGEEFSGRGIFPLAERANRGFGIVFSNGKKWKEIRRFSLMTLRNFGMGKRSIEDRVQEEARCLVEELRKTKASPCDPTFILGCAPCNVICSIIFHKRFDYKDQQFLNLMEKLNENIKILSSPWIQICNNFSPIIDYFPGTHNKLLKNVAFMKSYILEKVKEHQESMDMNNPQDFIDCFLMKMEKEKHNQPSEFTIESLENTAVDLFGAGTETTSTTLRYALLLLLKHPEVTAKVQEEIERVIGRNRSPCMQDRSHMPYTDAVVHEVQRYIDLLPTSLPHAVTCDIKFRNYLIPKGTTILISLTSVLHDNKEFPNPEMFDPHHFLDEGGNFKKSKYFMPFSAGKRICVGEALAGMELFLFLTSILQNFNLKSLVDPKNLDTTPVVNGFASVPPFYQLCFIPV
CYP2C19 activ: human CYP2C19 activators, primary screen, biochemical, luminescence. Cytochrome P450 2C19 (Homo sapiens), P33261. recombinant CYP2C19, luciferin-H EGE luminescence; hits give high values; 0 = fully inhibited enzyme, 1 = untreated enzyme. activation factor at 5 µM. 96,000 tested, under 10 active. AID 1025, 2008;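 active means activation factor of at least 2 at 5 µM in the primary screen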;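 further: 0 = wells with 2.5 mM tranylcypromine and 1 = vehicle-only wells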
PLK1 inh: human PLK1 kinase inhibitors, primary screen, biochemical, TR-FRET | Serine/threonine-protein kinase PLK1 (Homo sapiens), P53350 | recombinant PLK1 kinase, TR-FRET peptide phosphorylation | inhibition, % at 10 µM | 97,000 compounds, 0.53% hits;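 active means inhibition of 50% or more in the single-concentration screen; inactive means inhibition below 50%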;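 further: 0% = DMSO max control and 100% = H-89 dihydrochloride min control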
CYP2C9 inhib: blockers of cytochrome P450 2C9 activity – biochemical, luminescence, ADME assay, primary screen | inhibition, % at 5 µM | 96,000 compounds, 20% hits | CYP2C9 Supersomes, luciferin-H conversion | P11712;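 active means blocking of liver enzyme CYP2C9 beyond about 50% at 5 µM, limit read from the data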
CYP2C19 inhib: blockers of cytochrome P450 2C19 activity – biochemical, luminescence, ADME assay, primary screen. P33261. CYP2C19 Supersomes, luciferin-H EGE luminescence, 30 min. inhibition, % at 5 µM. 96,000 compounds, 21% hits. AID 778, 2007;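 active means CYP2C19 inhibition above a set limit at 5 µM in the primary screen, cut at about 50% in these data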;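 further: plate controls were negative control wells for no effect and 2.5 mM tranylcypromine positive control for full effect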
PLK1 PBD inh: Plk1 polo box domain binding inhibitors, primary screen, biochemical, fluorescence polarization | inhibition, %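 (tested at about 20 µM)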 | 97,000 compounds, 0.13% hits | AID 693, 2007 | Plk1 PBD phosphopeptide binding; in the data active means inhibition above about 34%, passing the limit was not always enough
* marks the source's active call; other numbers are inactive results. In the library only some 28% were active in any assay of this set; here they are far more common.

Screening CCOc1ccc(C2C(C#N)=C(N)N(c3sc4c(c3C#N)CCCC4)C3=C2C(=O)CCC3)cc1 (stereo not given) returned CYP2C9 activ 1, CYP2C19 activ 1, PLK1 inh -15, CYP2C9 inhib 0, CYP2C19 inhib -2 and PLK1 PBD inh -1.
`COc1ccc(C(=O)/C=C(\C)NCc2ccc3c(c2)OCO3)cc1` gave CYP2C9 activ 0.7, CYP2C19 activ 0.8, PLK1 inh -7, CYP2C9 inhib 26, CYP2C19 inhib 24 and PLK1 PBD inh -20.
Screening Cc1ccc2c(CSc3nnc(C4CC4)n3N)cc(=O)oc2c1C returned CYP2C9 activ 1, CYP2C19 activ 0.6, PLK1 inh -6, CYP2C9 inhib 0, CYP2C19 inhib 44 and PLK1 PBD inh 10.
Cc1ccc(S(=O)(=O)N2CCN(C(=O)CSc3nnc(-c4ccco4)o3)CC2)cc1 was read as CYP2C9 activ 0.3, CYP2C19 activ 0.2, PLK1 inh -8, CYP2C9 inhib 73*, CYP2C19 inhib 76* and PLK1 PBD inh 40.
For CCN(CC)c1ccc(NC(=O)c2ccc(Br)o2)c(C)c1 the results were CYP2C9 activ 2.4*, CYP2C19 activ 0.7, PLK1 inh -1, CYP2C9 inhib -140, CYP2C19 inhib 29 and PLK1 PBD inh 0.
Screening COc1cc(S(=O)(=O)N2CCN(Cc3ccccc3)CC2)ccc1Br returned CYP2C9 activ 1.4, CYP2C19 activ 0.7, PLK1 inh -12, CYP2C9 inhib -38, CYP2C19 inhib 35 and PLK1 PBD inh 5.
Screening CSc1ccc(/C=N/n2c(C)cc(C)cc2=O)cc1 returned CYP2C9 activ 1.2, CYP2C19 activ 1, PLK1 inh -1, CYP2C9 inhib -16, CYP2C19 inhib 1 and PLK1 PBD inh 4.
O=C1OCCC1Sc1nnc(-c2ccc(Br)cc2)o1 (stereo not given) was read as CYP2C9 activ 1, CYP2C19 activ 0.4, PLK1 inh -11, CYP2C9 inhib 5, CYP2C19 inhib 62* and PLK1 PBD inh 1.
CC(=O)N(C)C1=C(N2CCOCC2)C(=O)c2ccccc2C1=O was read as CYP2C9 activ 1.1, CYP2C19 activ 1.1, PLK1 inh -3, CYP2C9 inhib -6, CYP2C19 inhib -5 and PLK1 PBD inh 9.
For CC(C)(C)C(=O)NCCCc1nc2ccccc2n1CCCOc1ccc(Cl)cc1 the results were CYP2C9 activ 0.2, CYP2C19 activ 0.6, PLK1 inh -10, CYP2C9 inhib 84*, CYP2C19 inhib 42 and PLK1 PBD inh -14.
COc1ccc2occ(C(=O)c3cccs3)c2c1 was read as CYP2C9 activ 0.5, CYP2C19 activ 0.2, PLK1 inh -1, CYP2C9 inhib 53*, CYP2C19 inhib 75* and PLK1 PBD inh -5.
`Cc1nc2ccccc2c2nc3ccccc3n12` gave CYP2C9 activ 0.4, CYP2C19 activ 0.6, PLK1 inh -8, CYP2C9 inhib 58*, CYP2C19 inhib 40 and PLK1 PBD inh -12.
`Cc1ccc(S(=O)(=O)NCC(=O)OC2CCOC2=O)cc1` (stereo not given) gave CYP2C9 activ 1.1, CYP2C19 activ 1, PLK1 inh -8, CYP2C9 inhib -11, CYP2C19 inhib -2 and PLK1 PBD inh -9.
Screening CCC(C)c1ccccc1NC(=S)Nc1cccnc1 (stereo not given) returned CYP2C9 activ 0.8, CYP2C19 activ 0.6, PLK1 inh -8, CYP2C9 inhib 25, CYP2C19 inhib 42 and PLK1 PBD inh 8.
For O=C(Nc1ccccc1N1CCOCC1)c1ccc2ccccc2n1 the results were CYP2C9 activ 0.6, CYP2C19 activ 0.6, PLK1 inh -3, CYP2C9 inhib 39, CYP2C19 inhib 39 and PLK1 PBD inh -18.
For CCOC(=O)C(C(C)=O)c1c(Br)c(O)c(O)c2c(C(=O)c3ccc(C)cc3)coc12 (stereo not given) the results were CYP2C9 activ 0, CYP2C19 activ 0.7, PLK1 inh -7, CYP2C9 inhib 98*, CYP2C19 inhib 32 and PLK1 PBD inh -18.
COC(=O)CSC1=C(C#N)C(c2cccc(OC)c2)CC(=O)N1 (stereo not given) was read as CYP2C9 activ 0.2, CYP2C19 activ 0.3, PLK1 inh -8, CYP2C9 inhib 75*, CYP2C19 inhib 71* and PLK1 PBD inh -3.
For C/C(=N\NS(=O)(=O)c1ccc(Cl)c([N+](=O)[O-])c1)c1ccc(C)o1 the results were CYP2C9 activ 0.1, CYP2C19 activ 0.2, PLK1 inh -15, CYP2C9 inhib 88*, CYP2C19 inhib 83* and PLK1 PBD inh -20.
CC(C)=C1C2CCC1C1C(=O)N(NC(=O)COc3ccc(Cl)c(C)c3)C(=O)C21 (stereo not given) was read as CYP2C9 activ 1, CYP2C19 activ 0.5, PLK1 inh -8, CYP2C9 inhib 0, CYP2C19 inhib 49 and PLK1 PBD inh 13.
For Cc1csc(N(C(=O)c2cccc(S(=O)(=O)N(C)C)c2)c2ccccc2)n1 the results were CYP2C9 activ 1, CYP2C19 activ 0.9, PLK1 inh -9, CYP2C9 inhib 0, CYP2C19 inhib 11 and PLK1 PBD inh -13.
For O=C1c2ccccc2C(=O)N1Cc1nc2ccccc2c(=O)n1CCCn1ccnc1 the results were CYP2C9 activ 0.1, CYP2C19 activ 0.1, PLK1 inh -17, CYP2C9 inhib 92*, CYP2C19 inhib 88* and PLK1 PBD inh -1.
Screening Cc1ccc(-c2cc(C(F)F)n3ncc(C(=O)N4CCN(c5ccccn5)CC4)c3n2)cc1 returned CYP2C9 activ 0.4, CYP2C19 activ 0.5, PLK1 inh -2, CYP2C9 inhib 57*, CYP2C19 inhib 46 and PLK1 PBD inh -7.
`CCOC(=O)c1c(NC(=O)c2csc(C)c2)sc(C(C)=O)c1C` gave PLK1 inh -12 and PLK1 PBD inh -19.
For O=C(Nc1cccc(O)c1)c1cccc(S(=O)(=O)N2CCCC2)c1 the results were CYP2C9 activ 0.8, CYP2C19 activ 0.9, PLK1 inh -1, CYP2C9 inhib 15, CYP2C19 inhib 13 and PLK1 PBD inh 31.
Screening COCCNC(=O)CN(C(=O)CCC(=O)Nc1cc(C)on1)c1ccccc1C returned CYP2C9 activ 0.8, CYP2C19 activ 0.9, PLK1 inh -3, CYP2C9 inhib 25, CYP2C19 inhib 10 and PLK1 PBD inh -7.
Screening CCOC(=O)N1CCC(N2C(=O)c3ccccc3C2Nc2ccc3c(C)cc(=O)oc3c2)CC1 (stereo not given) returned CYP2C9 activ 0.2, CYP2C19 activ 0.6, PLK1 inh -5, CYP2C9 inhib 81*, CYP2C19 inhib 41 and PLK1 PBD inh 10.
For CSc1nc2nc(C)cc(-c3ccccc3)n2n1 the results were CYP2C9 activ 1, CYP2C19 activ 1.1, PLK1 inh -9, CYP2C9 inhib -1, CYP2C19 inhib -10 and PLK1 PBD inh -16.
Cc1ccc(-c2noc(=O)n2CC(=O)Nc2ccc(S(=O)(=O)NC3CC3)cc2)cc1 was read as CYP2C9 activ 0.1, CYP2C19 activ 0.6, PLK1 inh -8, CYP2C9 inhib 93*, CYP2C19 inhib 45 and PLK1 PBD inh -19.
`COC(=O)C(C(=O)Nc1ccccc1C)C1CCCC1` (stereo not given) gave CYP2C9 activ 0.9, CYP2C19 activ 0.4, PLK1 inh -3, CYP2C9 inhib 9, CYP2C19 inhib 64* and PLK1 PBD inh -6.
